# Entries with a potency or affinity are not part of this list. Calls of active or inactive are those of the source. How the calls were made is not given here.
# Assay: cytotoxicity in HEK293 cells, dose response, cytotoxicity control, cell-based, plate reader, cherry-pick (AID 651899);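 further: cells exposed to compound for 48 hours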
# Conditions: series mostly up to 26 µM; activity change, negative = cytotoxicity: at the top concentration
row,Compound,"activity change, negative = cytotoxicity"
1,C/C=C/c1ccc2c(c1)O[C@@H](CN(C)C(=O)Cc1cccnc1)[C@H](C)CN([C@H](C)CO)S2(=O)=O,7.53% (inactive)
2,COC(=O)C[C@H]1CC[C@@H]2[C@H](COC[C@@H](O)CN2C(=O)Nc2cccc(F)c2)O1,-0.606% (inactive)
3,O=C(CSc1nc2cc(C(=O)O)ccc2c(=O)n1-c1ccc(F)cc1)Nc1ccc(F)c(F)c1F,26.8% (inactive)
4,Cn1c(=O)c2c(nc(OCc3cccnc3)n2Cc2ccccc2)n(C)c1=O,0.309% (inactive)
5,COc1cc(C(=O)N2Cc3cc4ccccc4nc3C2C)cc(OC)c1OC (stereo unspecified),36.1% (inactive)
6,CC(C)(C)c1cc(C(=O)Nc2cccnc2)cc(C(=O)Nc2cccnc2)c1,-6.15% (inactive)
7,O=C(CSc1nc2c(c(=O)n1-c1ccc(Cl)cc1)SCC2)N1CCOCC1,-6.89% (inactive)
8,COc1cc(-c2nc3ccccc3nc2-c2ccc(O)c(OC)c2)ccc1O,24.3% (inactive)
9,COc1cccc(CNC(=O)c2ccc(NC(=O)C3=CSCCO3)cc2)c1,1.53% (inactive)
10,CCOC(=O)c1ccc2c(c1)nc(SCc1cn3ccsc3n1)n2CC,1.73% (inactive)
11,O=C1CCCc2c1cc(C(=O)NCCCN1CCOCC1)c(=O)n2-c1ccc(Cl)cc1,-31.2% (inactive)
12,O=C(Nc1ccc(F)c(Cl)c1)C1CCCN(c2cnccn2)C1 (stereo unspecified),17.6% (inactive)
13,Cc1nc2nc(SCC(=O)NCc3ccco3)nn2c(C)c1Cc1ccccc1,-21.3% (inactive)
14,O=C(Nc1ccc2nccnc2c1)c1cnccn1,-15.9% (inactive)
15,C=C(C)n1c(=O)n(Cc2ccccc2C)c2ccccc21,-13.3% (inactive)
16,CC(=O)c1ccc(NC(=O)C2CC(=O)N(Cc3ccccc3)C2)cc1 (stereo unspecified),-18.9% (inactive)
17,Fc1ccc(-c2ccc3c(c2)C2CC3CCN2)cc1 (stereo unspecified),8.18% (inactive)
18,C/C=C(/C)C(=O)OC(C)(C)[C@@H]1Cc2c(ccc3ccc(=O)oc23)O1,2.27% (inactive)

row,Compound,"activity change, negative = cytotoxicity"
1,N#C[C@H]1[C@@H](c2ccccc2)[C@@H](CO)N1C(=O)Nc1cccc(F)c1,20% (inactive)
2,CO[C@H]1CN(C)C(=O)c2ccc(NC(C)=O)cc2OC[C@@H](C)N(C(=O)c2ccc(F)cc2)C[C@H]1C,21.7% [at 12 µM] (inactive)
3,COc1ccc(C2c3c(oc4ccc(Cl)cc4c3=O)C(=O)N2CCN2CCOCC2)cc1 (stereo unspecified),0.468% (inactive)
4,O=C(Nc1ccc(NS(=O)(=O)c2ccccc2)cc1)c1cccnc1,-18.6% (inactive)
5,O=C(Nc1cccnc1)c1cc2nc(C3CC3)cc(C(F)(F)F)n2n1,10.3% (inactive)
6,COc1ccccc1S(=O)(=O)N1CC[C@@H]2[C@H](CO)Nc3ccc(-c4cccc(C#N)c4)cc3[C@@H]21,16% (inactive)
7,COc1cccc(NC(=O)CCC2CCN(C(=O)c3ccc(C(C)=O)s3)CC2)c1,11.9% (inactive)
8,Cc1c(C(N)=O)sc(N)c1C(=O)OC(C)C,36.6% (inactive)
9,C/C=C/c1ccc2c(c1)O[C@@H](CN(C)C(=O)c1ccc3c(c1)OCO3)[C@@H](C)CN([C@@H](C)CO)S2(=O)=O,30.5% (inactive)
10,O=C(CN1C(=O)/C(=C/c2cccc(Br)c2)SC1=S)Nc1cccnc1,29.1% (inactive)
11,COCCN1C(=O)c2ccc(C(=O)Nc3cccnc3)cc2C1=O,23.6% (inactive)
12,Cc1ccc(NCc2nnc(SCC(=O)N3CCc4ccccc43)n2C)cc1,-21.8% (inactive)
13,O=C(Nc1cccc(F)c1)C1CCCN(c2cnccn2)C1 (stereo unspecified),-20% (inactive)
14,COc1ccc(-c2ccc3c(c2)[C@H]2[C@H](CCN2C(=O)Cc2cccnc2)[C@H](CO)N3C)cc1,-9.23% (inactive)
15,COc1ccc(NC2c3ccccc3C(=O)N2c2cccnc2)cc1Cl (stereo unspecified),-15% (inactive)
16,O=C(Nc1ccc(F)c(F)c1)c1ccc(-n2cncn2)c([N+](=O)[O-])c1,8.6% (inactive)
17,Cc1ccc(Cc2c(C)nc3nc(SCC(=O)NCCN4CCOCC4)nn3c2C)cc1,-21.5% (inactive)
18,CCOC(=O)C1(CCc2ccccc2)CCN(C(=O)CN2CCOC2=O)CC1,9.01% (inactive)
